Calls of active or inactive are those of the source. Rule for the calls: active = hit-call score of the fitted dose curve at least 0.9, where 1 is the maximum; inactive = score below 0.9.
Assays:
[1] = ATG_GLI_CIS: Attagene CIS-FACTORIAL HepG2 Assay for human Zinc Finger Protein GLI1 (AID 2282945); settings: HepG2, Attagene cis-factorial reporter mRNA, GLI element; actives raise or lower the signal
How it was run: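 Transiently transfected HepG2 cells report endogenous transcription factor activity via cis-element-driven reporter units. After 24 h compound exposure, reporter mRNA was measured by RT-PCR with capillary electrophoresis; bidirectional fitting against DMSO baseline.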

[2] = target: Bile acid receptor (Homo sapiens) (UniProt Q96RI1); experiment: ATG_IR1_CIS: Attagene CIS-FACTORIAL HepG2 Assay for human Nuclear Receptor Subfamily 1 Group H Member 4 (NR1H4), IR1 submotif (AID 2282946); settings: IR1 reporter transcription, actives raise or lower the signal
How it was run: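 HepG2 cells transiently transfected with multiple cis-promoter-driven reporter units to measure endogenous transcription factor activity; 24 h exposure. Reporter mRNA read by RT-PCR, FAM labelling, HpaI digestion and capillary electrophoresis. Bidirectional fit versus DMSO.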

[3] = ATG_GRE_CIS: Attagene CIS-FACTORIAL HepG2 Assay for human Glucocorticoid Response Elements (GRE) (AID 2282947); settings: HepG2 GRE cis-reporter, Attagene multiplex mRNA; actives raise or lower the signal
How it was run: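 Endogenous transcription factor activity is read through cis-element reporter constructs transiently transfected into HepG2 cells. After 24 h treatment, labelled RT-PCR products are resolved by capillary electrophoresis; DMSO sets baseline for bidirectional curve fitting.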

[4] = ATG_ISRE_CIS: Attagene CIS-FACTORIAL HepG2 Assay for human Interferon Regulatory Factor 1 (IRF1) binding to an Interferon-Stimulated Response Element (ISRE) (AID 2282948); settings: HepG2 ISRE cis-reporter (Attagene), mRNA transcription readout; actives raise or lower the signal
How it was run: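 Transfected HepG2 (multiple reporter transcription units, cis elements) dosed 24 h. RNA → oligo(dT) RT → PCR → 6-FAM primer extension → HpaI → CE. DMSO = negative control/baseline.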

[5] = ATG_M_32_CIS: Attagene CIS-FACTORIAL HepG2 Assay for M32 Transcription Factor (Internal Marker) (AID 2282949); settings: HepG2 Attagene cis-factorial M32 reporter, mRNA; actives raise or lower the signal;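 note: background control marker of the multiplexed CIS panel rather than a real target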
How it was run: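 Following 24 h chemical exposure of HepG2 cells transiently expressing cis-promoter reporter constructs, reporter transcript levels were determined by RT-PCR with fluorescent labelling and capillary electrophoresis, then fitted bidirectionally against DMSO.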

[6] = ATG_M_06_CIS: Attagene CIS-FACTORIAL HepG2 Assay for M06 Transcription Factor (Internal Marker) (AID 2282950); settings: HepG2 Attagene CIS-FACTORIAL M06 internal marker reporter; actives raise or lower the signal
How it was run: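 Measured 24 h post-dosing in transiently transfected HepG2 cells, this internal-marker endpoint reports reporter mRNA via RT-PCR with fluorescent primer extension and capillary electrophoresis. DMSO served as negative control and baseline for bidirectional fitting.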

[7] = target: Hypoxia-inducible factor 1-alpha (Homo sapiens) (UniProt Q16665); experiment: ATG_HIF1a_CIS: Attagene CIS-FACTORIAL HepG2 Assay for human Hypoxia Inducible Factor 1 (HIF1A) (AID 2282951); settings: HepG2 Attagene cis-factorial HIF1a reporter transcription; actives raise or lower the signal
How it was run: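 Activity is fitted in both directions relative to DMSO. Reporter transcripts are read by RT-PCR, fluorescent primer extension and capillary electrophoresis after 24 h chemical treatment. The cells are HepG2 carrying transiently transfected cis-element-driven reporter units responding to endogenous factors.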

[8] = target: Hepatocyte nuclear factor 6 (Homo sapiens) (UniProt Q9UBC0); experiment: ATG_HNF6_CIS: Attagene CIS-FACTORIAL HepG2 Assay for human Hepatocyte Nuclear Factor 6 (HNF6) (AID 2282952); settings: HepG2 Attagene cis-factorial HNF6 reporter transcription; actives raise or lower the signal
How it was run: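 HepG2 cells transiently transfected with cis-element-driven multiple reporter transcription units, dosed 24 h; reporter mRNA quantified by RT-PCR, FAM primer extension, HpaI digestion and capillary electrophoresis; bidirectional fit versus DMSO baseline.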

[9] = target: Heat shock factor protein 1 (Homo sapiens) (UniProt Q00613); experiment: ATG_HSE_CIS: Attagene CIS-FACTORIAL HepG2 Assay for human Heat Shock Transcription Factor 1 (HSE) (AID 2282953); settings: HepG2 HSE cis-reporter, Attagene RNA transcription; actives raise or lower the signal
How it was run: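 Reporter mRNA induction in HepG2 is measured 24 h after dosing, using transiently transfected multiplexed cis-regulated reporter units. Signal comes from capillary electrophoresis of labelled RT-PCR products, with DMSO as negative control.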

[10] = ATG_MRE_CIS: Attagene CIS-FACTORIAL HepG2 Assay for human Metal Responsive Element (MRE) (AID 2282954); settings: HepG2 MRE cis-reporter transcription, Attagene multiplex; actives raise or lower the signal
How it was run: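 Fluorescent reporter fragments separated by capillary electrophoresis give mRNA induction for the MRE unit after 24 h treatment of transfected HepG2 cells. Endogenous transcription-factor activity is read; DMSO serves as negative control and baseline.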

Measured: AC50

Hypoxia-inducible factor 1-alpha (Homo sapiens), sequence (Q16665 whole entry, looked up): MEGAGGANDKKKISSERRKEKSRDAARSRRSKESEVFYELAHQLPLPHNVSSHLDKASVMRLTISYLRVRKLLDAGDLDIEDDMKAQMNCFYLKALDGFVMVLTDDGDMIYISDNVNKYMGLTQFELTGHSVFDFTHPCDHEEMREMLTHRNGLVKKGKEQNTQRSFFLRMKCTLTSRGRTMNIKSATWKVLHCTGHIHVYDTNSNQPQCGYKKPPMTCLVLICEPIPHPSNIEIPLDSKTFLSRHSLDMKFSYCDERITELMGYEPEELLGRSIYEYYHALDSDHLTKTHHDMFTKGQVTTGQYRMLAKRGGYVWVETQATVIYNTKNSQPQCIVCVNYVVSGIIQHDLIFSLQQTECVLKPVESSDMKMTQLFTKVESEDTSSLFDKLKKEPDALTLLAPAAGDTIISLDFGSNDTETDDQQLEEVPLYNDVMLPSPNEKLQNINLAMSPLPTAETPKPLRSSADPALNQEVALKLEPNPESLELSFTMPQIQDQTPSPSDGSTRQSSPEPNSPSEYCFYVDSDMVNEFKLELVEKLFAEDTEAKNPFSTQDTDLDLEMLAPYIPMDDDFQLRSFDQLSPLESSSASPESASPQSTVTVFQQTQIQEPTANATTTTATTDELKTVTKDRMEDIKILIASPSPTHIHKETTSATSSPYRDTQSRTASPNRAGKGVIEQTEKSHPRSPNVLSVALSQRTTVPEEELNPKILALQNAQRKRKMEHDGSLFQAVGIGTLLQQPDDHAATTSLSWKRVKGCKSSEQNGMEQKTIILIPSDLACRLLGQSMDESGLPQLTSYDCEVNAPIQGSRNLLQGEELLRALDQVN
Heat shock factor protein 1 (Homo sapiens), sequence (Q00613 whole entry, looked up): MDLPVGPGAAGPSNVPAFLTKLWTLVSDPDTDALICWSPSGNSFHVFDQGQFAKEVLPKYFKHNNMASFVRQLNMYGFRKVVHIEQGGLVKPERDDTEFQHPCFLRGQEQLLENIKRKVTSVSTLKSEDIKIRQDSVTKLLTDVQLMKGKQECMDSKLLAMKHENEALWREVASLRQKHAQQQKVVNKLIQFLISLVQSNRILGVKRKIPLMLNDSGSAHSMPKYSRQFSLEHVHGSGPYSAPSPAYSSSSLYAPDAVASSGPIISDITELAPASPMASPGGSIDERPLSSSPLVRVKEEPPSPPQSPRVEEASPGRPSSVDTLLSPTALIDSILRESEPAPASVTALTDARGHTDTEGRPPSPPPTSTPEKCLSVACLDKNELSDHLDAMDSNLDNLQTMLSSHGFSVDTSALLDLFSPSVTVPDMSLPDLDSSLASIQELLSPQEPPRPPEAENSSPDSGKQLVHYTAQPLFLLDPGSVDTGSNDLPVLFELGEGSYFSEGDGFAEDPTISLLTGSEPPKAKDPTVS
Hepatocyte nuclear factor 6 (Homo sapiens), sequence (Q9UBC0 whole entry, looked up): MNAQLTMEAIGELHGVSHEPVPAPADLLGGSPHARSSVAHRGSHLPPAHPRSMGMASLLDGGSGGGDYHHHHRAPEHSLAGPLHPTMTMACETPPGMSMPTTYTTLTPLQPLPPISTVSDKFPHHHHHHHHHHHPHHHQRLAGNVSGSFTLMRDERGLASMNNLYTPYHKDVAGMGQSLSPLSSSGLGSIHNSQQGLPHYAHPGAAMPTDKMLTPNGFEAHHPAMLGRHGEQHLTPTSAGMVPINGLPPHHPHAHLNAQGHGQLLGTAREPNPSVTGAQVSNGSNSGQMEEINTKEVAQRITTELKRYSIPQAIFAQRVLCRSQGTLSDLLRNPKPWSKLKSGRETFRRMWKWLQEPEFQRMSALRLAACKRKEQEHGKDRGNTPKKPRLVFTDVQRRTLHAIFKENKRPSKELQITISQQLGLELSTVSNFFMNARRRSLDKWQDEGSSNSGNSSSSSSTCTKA
Bile acid receptor (Homo sapiens), sequence (Q96RI1 whole entry, looked up): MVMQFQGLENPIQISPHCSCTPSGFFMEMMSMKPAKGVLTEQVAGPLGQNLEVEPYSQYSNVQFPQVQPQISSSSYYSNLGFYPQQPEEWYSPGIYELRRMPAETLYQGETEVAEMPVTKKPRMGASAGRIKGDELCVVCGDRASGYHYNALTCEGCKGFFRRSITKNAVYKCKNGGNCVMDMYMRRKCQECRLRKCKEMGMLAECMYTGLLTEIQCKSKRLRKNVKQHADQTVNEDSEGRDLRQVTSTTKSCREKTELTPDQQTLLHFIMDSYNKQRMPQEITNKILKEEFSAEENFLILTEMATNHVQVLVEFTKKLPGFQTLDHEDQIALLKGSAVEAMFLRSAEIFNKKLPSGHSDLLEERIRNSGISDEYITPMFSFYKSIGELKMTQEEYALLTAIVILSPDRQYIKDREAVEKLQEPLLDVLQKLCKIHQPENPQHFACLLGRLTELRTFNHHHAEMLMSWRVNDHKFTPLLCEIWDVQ

CCOC(=O)C1=NOC(c2ccccc2)(c2ccccc2)C1
active: [7] 160 µM | [9] 143 µM
inactive: all other assays above

CCC[Si](OC)(OC)OC
inactive: all assays above

C=CC(=O)NC(C)(C)C
active: [2] 27.5 µM
inactive: all other assays above

CCNc1nc(NC(C)(C)C)nc(OC)n1
inactive: all assays above

Nc1ccc(C(=O)OCCCOC(=O)c2ccc(N)cc2)cc1
inactive: all assays above

CC(C)=CCCC(C)=CC#N
inactive: all assays above

CCc1occc(=O)c1O
inactive: all assays above

C=CC(=O)OCCCCCCOC(=O)C=C
active: [2] 42.5 µM | [4] 75.3 µM | [9] 180 µM | [10] 52.4 µM
inactive: all other assays above

CCCCCCCCCCCCCc1ccccc1
inactive: all assays above

CCCCCC(=O)OCC
inactive: all assays above

CCc1cccc(CC)c1
inactive: all assays above

CCCCCCCCCCCCC
inactive: all assays above

O=C(O)C1CCC(C(=O)O)CC1 (stereo not drawn)
inactive: all assays above

CN1CCN(C)CC1
inactive: all assays above

COc1ccc(C(=O)c2ccccc2)c(O)c1
active: [2] 151 µM | [10] 130 µM
inactive: all other assays above

Nc1ccc(C(=O)O)cc1
inactive: all assays above

CCCCCCOc1ccc(N)cc1
inactive: all assays above

CCN1CN(CC)CN(CC)C1
active: [1] 141 µM | [3] 97 µM | [4] 146 µM | [9] 174 µM | [10] 166 µM
inactive: [2] | [5] | [6] | [7] | [8]

C/C=C/C=C/CCCCCCCO
active: [1] 168 µM | [2] 172 µM | [9] 168 µM | [10] 121 µM
inactive: all other assays above

CCCCCCCCCCCCCC(=O)OC(C)C
inactive: all assays above

COc1ccc(C(=O)/C(Br)=C\C(=O)O)cc1
active: [4] 57.2 µM | [7] 56.1 µM | [9] 174 µM | [10] 55.5 µM
inactive: all other assays above

C=C[Si](OCCOC)(OCCOC)OCCOC
not listed: [8]
inactive: all other assays above

CCCCC(C=O)CC (stereo not drawn)
not listed: [9]
inactive: all other assays above

CCCCCCCC(=O)OCC
inactive: all assays above

Cc1cc(C)c(C=O)c(C)c1
inactive: all assays above
